# According to the supplement of paper PMC6555819:
# Columns and labels:
# Experiment in all cases: PBM binding z-score (relative to random genomic background probes); higher = stronger binding; sequences stand for … in GC…GCGATTGACAGCGTAGAATGAAGG
# [1] = system: PPARg:RXRa DBDmut IVT, anti-RXR (DBD mutation: RXRa K156A/R161A, NR concentration 270 nM, RXRa partner concentration 90 nM)
# Method in brief: (§1)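 Custom Agilent 4×180K protein-binding microarrays carried double-stranded probes. Their 34-nt variable regions held direct-repeat seeds, single-nucleotide variants, half-site ablations and random human genomic background sequences. Arrays were incubated 1 h with ligand-free nuclear receptor dimers in PBS pH 7.4, 2% milk, 0.02% Triton X-100, 1 mM DTT, 0.2 mg/mL BSA and 0.4 mg/ml salmon testes DNA. Antibodies against each partner (one per run) detected binding, and scanned fluorescence was regression-normalized. Binding z-scores use random background probes as reference.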
# [2] = system: PPARg:RXRa IVT, anti-PPARg (NR concentration 270 nM, RXRa partner concentration 90 nM)
# Method in brief: as §1
# [3] = system: PPARg DBDmut:RXRa IVT, anti-PPARg (DBD mutation: PPARg1 K132A/R137A, NR concentration 270 nM, RXRa partner concentration 90 nM)
# Method in brief: as §1
# [4] = system: PPARg DBDmut IVT, anti-PPARg (DBD mutation: PPARg1 K132A/R137A, NR concentration 270 nM)
# Method in brief: as §1
# [5] = system: PPARg homodimer (NR concentration 180 nM)
# Method in brief: as §1
# [6] = system: PXR:RXRa (NR concentration 270 nM, RXRa partner concentration 90 nM)
# Method in brief: as §1
# [7] = system: PXR homodimer (NR concentration 270 nM)
# Method in brief: as §1
# [8] = system: RARa:RXR (NR concentration 270 nM, RXRa partner concentration 90 nM)
# Method in brief: as §1
# [9] = system: RARa homodimer (NR concentration 270 nM)
# Method in brief: as §1
# [10] = system: RARb:RXRa (NR concentration 270 nM, RXRa partner concentration 90 nM)
# Method in brief: as §1
# [11] = system: RARb homodimer (NR concentration 270 nM)
# Method in brief: as §1
# [12] = system: RARg:RXRa (NR concentration 270 nM, RXRa partner concentration 90 nM)
# Method in brief: as §1
# [13] = system: RARg homodimer (NR concentration 270 nM)
# Method in brief: as §1
# [14] = system: RXRa DBDmut IVT, anti-RXR (DBD mutation: RXRa K156A/R161A, NR concentration 90 nM)
# Method in brief: as §1
# [15] = system: RXRa homodimer (NR concentration 180 nM)
# Method in brief: as §1
# [16] = system: THRa:RXRa (NR concentration 90 nM, RXRa partner concentration 90 nM)
# Method in brief: as §1
# [17] = system: THRa homodimer (NR concentration 90 nM)
# Method in brief: as §1
# [18] = system: VDR:RXRa (NR concentration 270 nM, RXRa partner concentration 90 nM)
# Method in brief: as §1
# [19] = system: VDR homodimer (NR concentration 270 nM)
# Method in brief: as §1
Sequence,PBM binding z-score [1],PBM binding z-score [2],PBM binding z-score [3],PBM binding z-score [4],PBM binding z-score [5],PBM binding z-score [6],PBM binding z-score [7],PBM binding z-score [8],PBM binding z-score [9],PBM binding z-score [10],PBM binding z-score [11],PBM binding z-score [12],PBM binding z-score [13],PBM binding z-score [14],PBM binding z-score [15],PBM binding z-score [16],PBM binding z-score [17],PBM binding z-score [18],PBM binding z-score [19]
TAGCCTGGGTCATTGGGCCAGTATAGTACGCATC,1.27,3.57,0.337,-0.475,0.764,1.44,-1.02,2.07,-0.67,3.34,2.47,3.67,3.47,0.363,3.04,1.99,-0.547,1.97,0.472
CCGACTGGGGCAAAGCTTACCATACTCAGTACGA,4.39,2.85,-0.291,-0.457,0.119,-0.708,-0.701,-0.665,-0.639,0.229,-0.047,0.0271,0.339,0.525,-0.115,-0.341,-0.519,-0.585,-0.448
CGAAATAGGTCAAGGACAGTGAATCTCCGCACGC,7.8,7.31,2.5,0.573,3.31,2.69,0.113,3.82,1.59,4.51,3.69,5.2,6.01,1.55,4.67,3.1,1.7,2.46,0.593
AATACAGGGTCATCGTAGTCCAGAGTACGCACAG,2.79,5.02,1.99,2.18,2.87,5.53,1.22,5.21,0.827,4.73,3.56,5.76,4.86,3.42,6.39,4.18,1.83,5.65,4.22
TCTTGTAGATCAAAGGTTAACAAAGCCGAAGCCT,2.15,4.38,1.04,0.514,1.03,2.26,0.125,3.03,1.01,2.09,1.66,1.93,1.09,0.706,3.2,1.32,-0.41,2.09,-0.185
CCTTACGGGTAACTGACAGGTTATAGCATTTGGA,1.03,0.095,-0.022,-0.575,0.529,0.109,-0.252,0.585,0.214,0.274,0.321,0.742,0.501,0.0265,0.525,0.456,-0.293,0.0689,-0.157
CAAACTAGGTCACAGAGGTCAAAGACCGTGCGTA,8.39,9.08,7.99,2.78,5.75,6.86,10.2,7.44,2.59,5.37,5.43,7.3,7.86,3.1,7.71,4.68,2.81,7.76,6.4
GCTGCTACGTCAGGTTGGTCAGCTAACGGGTACG,-0.264,-0.651,-0.712,-1.19,-0.583,-0.691,-0.732,-0.51,-1.16,-0.154,-0.00672,-0.503,-0.278,-0.049,-0.469,-0.38,-0.55,-0.773,-0.226
ACTATTAGTTAACTTAGGGCAACCGATACGACGC,0.0765,0.837,0.677,1.02,0.328,0.418,0.13,0.582,0.421,0.959,0.839,0.89,1,0.837,0.532,1.88,0.447,0.299,0.283
TCTGCTAGGTCAACGATGTTCAGCTAATCTGCTA,4.36,4.43,0.0539,0.546,0.745,1.4,-0.689,2,-0.343,4.15,2.97,3.73,4.24,1.03,2.47,2.73,0.88,1.67,-0.288
TATACAGGGTCAAAGGACAGAGTACGAATGTCGA,2.27,4.9,3.23,2.81,2.18,3.68,1.01,4.56,1.66,4.55,3.47,5.29,5.03,3.17,6.26,3.7,1.21,4.6,2.76
CCTAGTTGGTCAGGAGGTCACGCACCGGATATGA,1.74,4.03,0.246,-0.0131,3.74,4.85,1.04,5.52,2.11,4.06,4.9,5.68,4.98,0.815,5.93,3.94,2.78,4.58,2.71
CCTCGGAGGACAACAGGAGGTCAGACCTGCCAGA,0.294,0.546,-0.564,-0.997,1.43,2.11,0.241,2.19,0.183,2.89,3.55,3.39,3.43,0.289,1.93,2.83,1.02,1.95,1.25
CCTCGGTGGACAGAAGGTCAGAGCTGTCCGCTTT,-0.193,0.138,-2.04,-1.69,1.8,1.32,-0.447,1.66,-0.0873,2.56,2.87,2.3,1.99,-0.526,1.84,1.89,-0.379,0.609,-0.538
TCTGCTAGGTCAGTTGGTCAGCTGACGAGCTGCC,2.95,3.18,1.59,1.47,0.336,0.0252,-1.5,0.0768,-1.43,3.42,2.33,2.98,4.14,0.382,0.854,1.31,-0.308,-0.0967,-1.1
